In paper PMC11062922 (Nature Chemical Biology, 2023):
Like-named read-outs stand apart in the source and are kept apart here.

Tested on: TTK
Settings: read-out: apparent Kd, n = 1

**Q.** Lestaurtinib was tested. Which potency estimated from few doses (compound concentrations:100 nM and 1000 nM (sheet 'Lestaurtinib' of Supplementary Table 1),run:Lestaurtinib_02422_R1,Plate:MR006) did it give?
**A.** 786 nM

**Q.** What about the potency estimated from few doses (compound concentrations:100 nM and 1000 nM (sheet 'Lestaurtinib' of Supplementary Table 1),run:Lestaurtinib_02422_R2,Plate:MR006) of the same substance?
**A.** 1690 nM

**Q.** And the potency estimated from few doses (compound concentrations:100 nM and 1000 nM (sheet 'Lestaurtinib' of Supplementary Table 1),run:Lestaurtinib_02422_R3,Plate:MR006)?
**A.** 1630 nM

**Q.** What about the potency estimated from few doses (compound concentrations:100 nM and 1000 nM (sheet 'Lestaurtinib' of Supplementary Table 1),run:Lestaurtinib_02437_R1,Plate:MR007) of the same substance?
**A.** 94.9 nM

**Q.** What about the potency estimated from few doses (compound concentrations:100 nM and 1000 nM (sheet 'Lestaurtinib' of Supplementary Table 1),run:Lestaurtinib_02437_R3,Plate:MR007) of the same substance?
**A.** 1430 nM

**Q.** And the potency estimated from few doses (compound concentrations:100 nM and 1000 nM (sheet 'Lestaurtinib' of Supplementary Table 1),run:Lestaurtinib_02438_R1,Plate:MR008)?
**A.** 800 nM

**Q.** And the potency estimated from few doses (compound concentrations:100 nM and 1000 nM (sheet 'Lestaurtinib' of Supplementary Table 1),run:Lestaurtinib_02438_R2,Plate:MR008)?
**A.** 1970 nM

**Q.** And the potency estimated from few doses (compound concentrations:100 nM and 1000 nM (sheet 'Lestaurtinib' of Supplementary Table 1),run:Lestaurtinib_02443_R1,Plate:MR009)?
**A.** 1400 nM

**Q.** What about the potency estimated from few doses (compound concentrations:100 nM and 1000 nM (sheet 'Lestaurtinib' of Supplementary Table 1),run:Lestaurtinib_02473_R1,Plate:MR010) of the same substance?
**A.** 950 nM

**Q.** And the potency estimated from few doses (compound concentrations:100 nM and 1000 nM (sheet 'Lestaurtinib' of Supplementary Table 1),run:Lestaurtinib_02496_R1,Plate:MR013)?
**A.** 1370 nM

**Q.** What about the potency estimated from few doses (compound concentrations:100 nM and 1000 nM (sheet 'Lestaurtinib' of Supplementary Table 1),run:Lestaurtinib_02496_R2,Plate:MR013) of the same substance?
**A.** 1410 nM

**Q.** And the potency estimated from few doses (compound concentrations:100 nM and 1000 nM (sheet 'Lestaurtinib' of Supplementary Table 1),run:Lestaurtinib_02566_R1,Plate:MR014)?
**A.** 936 nM

**Q.** And the potency estimated from few doses (compound concentrations:100 nM and 1000 nM (sheet 'Lestaurtinib' of Supplementary Table 1),run:Lestaurtinib_02566_R2,Plate:MR014)?
**A.** 821 nM

**Q.** And the potency estimated from few doses (compound concentrations:100 nM and 1000 nM (sheet 'Lestaurtinib' of Supplementary Table 1),run:Lestaurtinib_02566_R3,Plate:MR014)?
**A.** 717 nM

**Q.** What about the potency estimated from few doses (compound concentrations:100 nM and 1000 nM (sheet 'Lestaurtinib' of Supplementary Table 1),run:Lestaurtinib_02572_R2,Plate:MR015) of the same substance?
**A.** 1840 nM

**Q.** What about the potency estimated from few doses (compound concentrations:100 nM and 1000 nM (sheet 'Lestaurtinib' of Supplementary Table 1),run:Lestaurtinib_02572_R3,Plate:MR015) of the same substance?
**A.** 1440 nM

**Q.** And the potency estimated from few doses (compound concentrations:100 nM and 1000 nM (sheet 'Lestaurtinib' of Supplementary Table 1),run:Lestaurtinib_02577_R3,Plate:MR016)?
**A.** 1700 nM

**Q.** What about the potency estimated from few doses (compound concentrations:100 nM and 1000 nM (sheet 'Lestaurtinib' of Supplementary Table 1),run:Lestaurtinib_02601_R1,Plate:MR018) of the same substance?
**A.** 1370 nM

**Q.** What about the potency estimated from few doses (compound concentrations:100 nM and 1000 nM (sheet 'Lestaurtinib' of Supplementary Table 1),run:Lestaurtinib_02601_R2,Plate:MR018) of the same substance?
**A.** 1620 nM

**Q.** And the potency estimated from few doses (compound concentrations:100 nM and 1000 nM (sheet 'Lestaurtinib' of Supplementary Table 1),run:Lestaurtinib_02601_R3,Plate:MR018)?
**A.** 1610 nM

**Q.** And the potency estimated from few doses (compound concentrations:100 nM and 1000 nM (sheet 'Lestaurtinib' of Supplementary Table 1),run:Lestaurtinib_02606_R3,Plate:MR019)?
**A.** 1510 nM

**Q.** What about the potency estimated from few doses (compound concentrations:100 nM and 1000 nM (sheet 'Lestaurtinib' of Supplementary Table 1),run:Lestaurtinib_02624_R1,Plate:MR020) of the same substance?
**A.** 1430 nM

**Q.** And the potency estimated from few doses (compound concentrations:100 nM and 1000 nM (sheet 'Lestaurtinib' of Supplementary Table 1),run:Lestaurtinib_02624_R2,Plate:MR020)?
**A.** 1760 nM

**Q.** And the potency estimated from few doses (compound concentrations:100 nM and 1000 nM (sheet 'Lestaurtinib' of Supplementary Table 1),run:Lestaurtinib_02624_R3,Plate:MR020)?
**A.** 1430 nM

**Q.** And the potency estimated from few doses (compound concentrations:100 nM and 1000 nM (sheet 'Lestaurtinib' of Supplementary Table 1),run:Lestaurtinib_02724_R1,Plate:MR021)?
**A.** 1210 nM

**Q.** And the potency estimated from few doses (compound concentrations:100 nM and 1000 nM (sheet 'Lestaurtinib' of Supplementary Table 1),run:Lestaurtinib_02741_R1,Plate:MR023)?
**A.** 1340 nM

**Q.** And the potency estimated from few doses (compound concentrations:100 nM and 1000 nM (sheet 'Lestaurtinib' of Supplementary Table 1),run:Lestaurtinib_02741_R2,Plate:MR023)?
**A.** 998 nM

**Q.** And the potency estimated from few doses (compound concentrations:100 nM and 1000 nM (sheet 'Lestaurtinib' of Supplementary Table 1),run:Lestaurtinib_02748_R2,Plate:MR024)?
**A.** 1150 nM

**Q.** What about the potency estimated from few doses (compound concentrations:100 nM and 1000 nM (sheet 'Lestaurtinib' of Supplementary Table 1),run:Lestaurtinib_02748_R3,Plate:MR024) of the same substance?
**A.** 1440 nM

**Q.** And the potency estimated from few doses (compound concentrations:100 nM and 1000 nM (sheet 'Lestaurtinib' of Supplementary Table 1),run:Lestaurtinib_02752_R2,Plate:MR025)?
**A.** 1240 nM

**Q.** And the potency estimated from few doses (compound concentrations:100 nM and 1000 nM (sheet 'Lestaurtinib' of Supplementary Table 1),run:Lestaurtinib_02765_R2,Plate:MR026)?
**A.** 1440 nM

**Q.** What about the potency estimated from few doses (compound concentrations:100 nM and 1000 nM (sheet 'Lestaurtinib' of Supplementary Table 1),run:Lestaurtinib_02765_R3,Plate:MR026) of the same substance?
**A.** 907 nM

**Q.** And the potency estimated from few doses (compound concentrations:100 nM and 1000 nM (sheet 'Lestaurtinib' of Supplementary Table 1),run:Lestaurtinib_02768_R1,Plate:MR028)?
**A.** 2150 nM

**Q.** What about the potency estimated from few doses (compound concentrations:100 nM and 1000 nM (sheet 'Lestaurtinib' of Supplementary Table 1),run:Lestaurtinib_02768_R2,Plate:MR028) of the same substance?
**A.** 2240 nM

**Q.** And the potency estimated from few doses (compound concentrations:100 nM and 1000 nM (sheet 'Lestaurtinib' of Supplementary Table 1),run:Lestaurtinib_02795_R1,Plate:MR022)?
**A.** 1410 nM

**Q.** What about the potency estimated from few doses (compound concentrations:100 nM and 1000 nM (sheet 'Lestaurtinib' of Supplementary Table 1),run:Lestaurtinib_02795_R3,Plate:MR022) of the same substance?
**A.** 750 nM

**Q.** And the potency estimated from few doses (compound concentrations:100 nM and 1000 nM (sheet 'Lestaurtinib' of Supplementary Table 1),run:Lestaurtinib_02802_R1,Plate:MR029)?
**A.** 996 nM

**Q.** What about the potency estimated from few doses (compound concentrations:100 nM and 1000 nM (sheet 'Lestaurtinib' of Supplementary Table 1),run:Lestaurtinib_02802_R2,Plate:MR029) of the same substance?
**A.** 924 nM

**Q.** And the potency estimated from few doses (compound concentrations:100 nM and 1000 nM (sheet 'Lestaurtinib' of Supplementary Table 1),run:Lestaurtinib_02802_R3,Plate:MR029)?
**A.** 1410 nM

**Q.** And the potency estimated from few doses (compound concentrations:100 nM and 1000 nM (sheet 'Lestaurtinib' of Supplementary Table 1),run:Lestaurtinib_02896_R3,Plate:MR030)?
**A.** 953 nM

**Q.** What about the potency estimated from few doses (compound concentrations:100 nM and 1000 nM (sheet 'Lestaurtinib' of Supplementary Table 1),run:Lestaurtinib_03252_R2,Plate:MR032) of the same substance?
**A.** 1310 nM

**Q.** And the potency estimated from few doses (compound concentrations:100 nM and 1000 nM (sheet 'Lestaurtinib' of Supplementary Table 1),run:Lestaurtinib_03260_R1,Plate:MR033)?
**A.** 896 nM

**Q.** What about the potency estimated from few doses (compound concentrations:100 nM and 1000 nM (sheet 'Lestaurtinib' of Supplementary Table 1),run:Lestaurtinib_03260_R2,Plate:MR033) of the same substance?
**A.** 1540 nM

**Q.** And the potency estimated from few doses (compound concentrations:100 nM and 1000 nM (sheet 'Lestaurtinib' of Supplementary Table 1),run:Lestaurtinib_03260_R3,Plate:MR033)?
**A.** 806 nM
